The text below walks through data of PubChem BioAssay.

Each structure is given as a SMILES string. Active and inactive are the calls of the source.

For one assay, the target named is Albumin (Bos taurus) (UniProt P02769). Put plainly: compounds binding labelled BSA control protein – biochemical, small-molecule microarray, Alexa647 label, 635/667 nm fluorescence, artefact control for SMM control protein annotation, profiling panel (AID 1118).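 Also: score merges 667 nm emission intensity and signal-to-noise per printed compound spot.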 To be noted: BSA-A647 binding, fluorescence 635 nm, higher = more signal.
Chain of Albumin (Bos taurus) (P02769 whole entry, looked up): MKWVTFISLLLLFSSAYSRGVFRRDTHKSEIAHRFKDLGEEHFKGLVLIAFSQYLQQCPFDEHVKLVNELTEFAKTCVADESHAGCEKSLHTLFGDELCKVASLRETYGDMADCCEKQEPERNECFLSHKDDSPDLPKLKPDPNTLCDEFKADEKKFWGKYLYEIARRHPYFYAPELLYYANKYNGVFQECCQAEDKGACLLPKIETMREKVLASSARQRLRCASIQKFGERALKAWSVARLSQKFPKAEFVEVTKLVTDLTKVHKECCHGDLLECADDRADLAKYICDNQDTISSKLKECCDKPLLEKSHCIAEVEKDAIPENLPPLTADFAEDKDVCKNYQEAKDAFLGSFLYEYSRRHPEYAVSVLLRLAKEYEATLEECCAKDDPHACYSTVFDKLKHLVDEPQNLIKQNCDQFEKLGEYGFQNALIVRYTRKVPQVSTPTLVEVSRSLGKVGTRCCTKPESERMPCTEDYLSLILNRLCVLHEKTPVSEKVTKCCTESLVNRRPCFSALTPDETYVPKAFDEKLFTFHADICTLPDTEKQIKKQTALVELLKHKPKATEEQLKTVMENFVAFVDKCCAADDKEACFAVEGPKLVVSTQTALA
Assay [1] in a line: probe aXIP binding to arrayed compounds – biochemical, NeuroSMM set, 635/667 nm fluorescence, primary screen (AID 1119).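 Also: probe is the protein aXip251-270 applied at 1 µg/mL to compound-printed slides; binding of probe to printed compounds measured as 667 nm fluorescence plus signal to noise.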 To be noted: small-molecule microarray, higher = more signal, called active from +8 up or from −8 down.
Assay [2] can be described thus: probe aNOTCH3 binding on compound microarray – biochemical, small-molecule microarray, 635/667 nm fluorescence, primary screen (AID 1120).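 Also: probe is a biotin-tagged antibody raised against NOTCH3 rather than NOTCH3 protein; score merges spot fluorescence near 667 nm with spot signal to noise.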 To be noted: higher = more signal.
A short description of assay [3]: probe aNOTCH2 binding on compound microarray – biochemical, small-molecule microarray, 635/667 nm fluorescence, primary screen (AID 1121).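 Also: score merges feature fluorescence read at 667 nm with its signal to noise.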 The settings on record: higher = more signal.
The target of assay [4] is Carbonic anhydrase 2 (Homo sapiens) (UniProt P00918). In words: compounds binding carbonic anhydrase 2 – biochemical, small-molecule microarray, Alexa647-labelled CAII, profiling panel (AID 1122). To be noted: CAII-A647 binding fluorescence, higher = more signal.
Assay [5] is described as follows: COS7 lysate on small-molecule microarray, probe aHis, 635 nm (AID 1123).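 Also: z-score combines 667nm fluorescence intensity with signal-to-noise per printed compound spot.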 To be noted: COS7 cell lysate, fluorescence, higher = more signal.
Assay [6] is described as follows: probe aLAP1 signal on lysate-treated microarray – cell lysate, small-molecule microarray, COS7 lysate, primary screen (AID 1124).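 Also: lysate comes from COS7 cells expressing LAP1 and is applied at 0.3 µg/mL; score merges spot fluorescence near 667 nm with signal-to-noise over triplicate slides.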 The settings on record: probe aLAP1, fluorescence, higher = more signal.
The subject of another assay is Sam68 (KHDRBS1). In words: compounds binding KHDRBS1 protein – biochemical, small-molecule microarray, 635 nm fluorescence, primary screen (AID 1125).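 Also: score merges 667 nm channel intensity with signal to noise over triplicate slides.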 To be noted: higher = more signal.
For assay [7], the system named is Chordin-like protein 2 (CHRDL2). Put plainly: compounds binding chordin-like 2 – biochemical, small-molecule microarray, 635 nm fluorescence, primary screen (AID 1126).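 Also: printed compound slides probed with Chrdl2 protein at 4 µg/mL for 1 h at 4 C; score merges 667 nm emission intensity with signal to noise over three replicate slides.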 To be noted: fluorescence 635 nm, higher = more signal.
Assay [8] has as its target Concanavalin-A (Canavalia ensiformis) (UniProt P02866). Put plainly: compounds binding concanavalin A lectin – biochemical, small-molecule microarray, Alexa647 label, 635 nm, artefact control for SMM control protein annotation, primary screen (AID 1127).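 Also: z combines 667 nm emission intensity with signal-to-noise across three replicate slides.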 The settings on record: ConA-A647 binding fluorescence, higher = more signal.
The nature of assay [9]: compounds binding Alexa647 anti-His antibody – biochemical, small-molecule microarray, 635 nm fluorescence, artefact control for SMM control protein annotation, primary screen (AID 1128).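 Also: score merges feature fluorescence with signal-to-noise for each printed compound spot.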 To be noted: higher = more signal.
The test system of assay [10] is Human papillomavirus type 1a E7 protein (residues 1-88). In words: HPV1a E7 small-molecule binders, primary screen, biochemical, small-molecule microarray, residues 1-88, 635 nm (AID 1129). To be noted: small-molecule microarray binding, fluorescence 635 nm; higher = more signal.
For assay [11], the target named is Focal adhesion kinase 1 (Homo sapiens) (UniProt Q05397). In words: PTK2 protein binding on printed compound slides – biochemical, small-molecule microarray, 635/667 nm fluorescence, BSA, DTT, primary screen (AID 1130).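 Also: composite of spot emission at 667 nm and signal to noise over triplicate slides.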 The settings on record: 635 nm fluorescence, higher = more signal.
Chain of Focal adhesion kinase 1 (Homo sapiens) (Q05397 whole entry, looked up): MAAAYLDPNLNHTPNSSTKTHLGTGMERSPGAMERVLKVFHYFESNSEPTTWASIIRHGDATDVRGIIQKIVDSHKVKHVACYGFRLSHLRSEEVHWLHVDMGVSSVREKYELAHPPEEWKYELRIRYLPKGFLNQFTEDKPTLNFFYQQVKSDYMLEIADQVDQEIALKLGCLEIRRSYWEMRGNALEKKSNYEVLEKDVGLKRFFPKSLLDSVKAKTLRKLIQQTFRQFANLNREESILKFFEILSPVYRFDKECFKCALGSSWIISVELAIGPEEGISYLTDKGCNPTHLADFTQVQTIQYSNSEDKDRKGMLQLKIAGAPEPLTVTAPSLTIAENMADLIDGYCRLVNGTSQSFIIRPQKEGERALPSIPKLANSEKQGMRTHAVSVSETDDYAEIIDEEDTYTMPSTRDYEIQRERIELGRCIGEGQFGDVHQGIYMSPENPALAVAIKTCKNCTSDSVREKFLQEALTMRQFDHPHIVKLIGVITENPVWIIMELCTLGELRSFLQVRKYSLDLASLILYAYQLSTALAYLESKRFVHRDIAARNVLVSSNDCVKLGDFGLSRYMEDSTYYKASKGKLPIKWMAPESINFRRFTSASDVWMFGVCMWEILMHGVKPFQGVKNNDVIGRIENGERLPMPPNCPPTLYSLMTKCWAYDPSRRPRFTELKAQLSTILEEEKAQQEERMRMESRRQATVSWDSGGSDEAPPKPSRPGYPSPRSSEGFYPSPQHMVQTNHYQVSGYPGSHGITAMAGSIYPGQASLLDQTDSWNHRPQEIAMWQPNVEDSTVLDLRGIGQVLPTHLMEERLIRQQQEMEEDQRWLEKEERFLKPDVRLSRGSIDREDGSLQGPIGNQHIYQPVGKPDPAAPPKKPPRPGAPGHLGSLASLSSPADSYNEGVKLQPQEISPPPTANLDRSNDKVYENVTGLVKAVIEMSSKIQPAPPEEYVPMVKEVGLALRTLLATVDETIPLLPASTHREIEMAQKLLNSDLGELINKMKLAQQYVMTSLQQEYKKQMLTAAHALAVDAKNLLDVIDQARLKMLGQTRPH
Assay [12] has as its system Fibrinogen (Alexa647-labelled). Put plainly: Alexa647-fibrinogen binding to printed small molecules – biochemical, small-molecule microarray, 635/667 nm fluorescence, artefact control for SMM control-protein annotation, profiling panel (AID 1131).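 Also: z-score merges 667 nm fluorescence with per-spot signal-to-noise over triplicate slides.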 To be noted: fibrinogen-A647 binding fluorescence, higher = more signal.
For assay [13], the target named is Follistatin (Homo sapiens) (UniProt P19883). Put plainly: FST protein binding to printed compounds – biochemical, small-molecule microarray, 635/667 nm fluorescence, primary screen (AID 1132). To be noted: 635 nm fluorescence, higher = more signal.
Chain of Follistatin (Homo sapiens) (P19883 whole entry, looked up): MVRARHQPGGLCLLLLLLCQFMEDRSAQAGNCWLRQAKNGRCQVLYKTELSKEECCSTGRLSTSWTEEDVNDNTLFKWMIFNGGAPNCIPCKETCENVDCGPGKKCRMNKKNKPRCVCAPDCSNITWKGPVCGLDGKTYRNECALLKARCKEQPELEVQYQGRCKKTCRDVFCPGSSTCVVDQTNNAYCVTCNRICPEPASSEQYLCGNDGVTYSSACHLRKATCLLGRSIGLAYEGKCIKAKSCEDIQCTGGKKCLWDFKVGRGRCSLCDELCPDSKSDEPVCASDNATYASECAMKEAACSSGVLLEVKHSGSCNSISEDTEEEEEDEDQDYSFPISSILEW
The target of assay [14] is Fibroblast growth factor 2 (Homo sapiens) (UniProt P09038). In words: basic fibroblast growth factor binding to printed compounds – biochemical, small-molecule microarray, 635/667 nm fluorescence, primary screen (AID 1133). To be noted: FGF2, fluorescence 635/667, higher = more signal.
Chain of Fibroblast growth factor 2 (Homo sapiens) (P09038 whole entry, looked up): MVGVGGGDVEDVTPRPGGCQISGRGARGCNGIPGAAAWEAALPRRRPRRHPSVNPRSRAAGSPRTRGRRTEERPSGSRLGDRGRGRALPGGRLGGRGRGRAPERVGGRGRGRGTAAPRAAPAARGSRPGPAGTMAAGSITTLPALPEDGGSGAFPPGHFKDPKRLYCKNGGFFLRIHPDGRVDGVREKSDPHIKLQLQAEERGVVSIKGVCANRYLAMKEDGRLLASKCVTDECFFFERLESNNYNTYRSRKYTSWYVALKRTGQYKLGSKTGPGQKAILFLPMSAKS
A short description of assay [15]: JC-1 mitochondrial potential readout, lung cancer cells – cell-based, A549, JC-1 fluorescence, basal, 24 h, 100 nL, profiling panel (AID 1138).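 Also: A549 lung adenocarcinoma cells under basal conditions with no added stimulus; test concentration not given here.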 The settings on record: higher = more signal.
In the next assay the test system is Lefty1. Put plainly: Lefty1 protein binding to printed compounds – biochemical, small-molecule microarray, 635/667 nm fluorescence, primary screen (AID 1139). The settings on record: fluorescence 635/667, higher = more signal.
Assay [16] has as its system wheat germ agglutinin (Triticum aestivum), Alexa647-labelled. In words: Alexa647-WGA lectin binding to printed small molecules – biochemical, small-molecule microarray, 635/667 nm fluorescence, artefact control for SMM control-protein annotation, profiling panel (AID 1140).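 Also: score merges 667 nm feature emission with signal to noise over triplicate slides.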 To be noted: WGA-A647 binding, 635 nm fluorescence, higher = more signal.
Assay [17] concerns the target Luciferin 4-monooxygenase (Photinus pyralis) (UniProt P08659). In words: inhibition of purified Photinus pyralis luciferase – biochemical, luminescence, purified enzyme, 2006 set, primary screen (AID 1141).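 Also: cell-free assay with purified firefly luciferase at 100 ng per well in PBS; test concentration not given here.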 To be noted: purified firefly luciferase, SteadyGlo luminescence, 30 min; higher = more signal, called active from +8 up or from −8 down.

Chain of Luciferin 4-monooxygenase (Photinus pyralis) (P08659 whole entry, looked up): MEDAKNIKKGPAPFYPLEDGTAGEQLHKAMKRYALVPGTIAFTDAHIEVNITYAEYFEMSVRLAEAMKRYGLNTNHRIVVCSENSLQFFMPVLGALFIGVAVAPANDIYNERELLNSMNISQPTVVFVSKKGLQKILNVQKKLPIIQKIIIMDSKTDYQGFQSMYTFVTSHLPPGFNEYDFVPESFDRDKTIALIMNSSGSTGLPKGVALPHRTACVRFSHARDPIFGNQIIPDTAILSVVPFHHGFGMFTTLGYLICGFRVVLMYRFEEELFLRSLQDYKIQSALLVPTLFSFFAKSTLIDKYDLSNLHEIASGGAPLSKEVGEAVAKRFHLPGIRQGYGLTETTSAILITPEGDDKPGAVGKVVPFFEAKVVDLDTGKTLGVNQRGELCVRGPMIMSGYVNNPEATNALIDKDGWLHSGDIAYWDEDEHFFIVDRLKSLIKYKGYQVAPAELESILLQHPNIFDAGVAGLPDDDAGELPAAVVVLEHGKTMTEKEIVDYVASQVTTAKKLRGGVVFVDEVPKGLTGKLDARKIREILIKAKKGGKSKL
Chain of Concanavalin-A (Canavalia ensiformis) (P02866 whole entry, looked up): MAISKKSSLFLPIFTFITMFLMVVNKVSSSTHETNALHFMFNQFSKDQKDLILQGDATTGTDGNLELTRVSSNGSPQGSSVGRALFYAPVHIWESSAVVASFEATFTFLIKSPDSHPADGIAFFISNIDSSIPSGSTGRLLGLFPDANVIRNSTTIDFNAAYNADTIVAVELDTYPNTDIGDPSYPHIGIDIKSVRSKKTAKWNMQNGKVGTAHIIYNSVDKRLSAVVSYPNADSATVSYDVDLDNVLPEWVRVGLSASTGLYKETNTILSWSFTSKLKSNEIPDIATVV

With `COCCCNC(=O)[C@@]1(Cc2ccccc2CN=[N+]=[N-])COC(c2ccc(OCCCO)cc2)=N1`, the composite z-score in the assay with Albumin (Bos taurus) is 0.922; in assay [2], 0.248; in assay [3], 0.0261; in assay [4], 0.673; in assay [5], 2.83; in assay [6], 0.413. Moreover, the composite z-score with Sam68 (KHDRBS1) was 1.3; in assay [7], -2.16; in assay [8], 1.13; in assay [9], 2.69; in assay [10], 1.21; in assay [11], 0.759. Besides, the composite z-score is 0.479 in assay [12]; 0.186 in assay [13]; -0.742 in assay [14]; -0.713 with Lefty1; 1.03 in assay [16]. The composite Z-score in assay [1] is 0.536 (inactive). In addition, the z-score in assay [15] is 1.79; in assay [17], -1.59 (inactive).

Regarding `C[N+](C)(C)CCCC[C@@H]1NC(=O)[C@@H]2C[C@H](C(=O)NCCCCCNC(=O)CS)[C@H](c3ccc(O)cc3)N2C1=O`, the composite z-score with Albumin (Bos taurus) was -0.172; in assay [2], -0.152; in [3] it was -0.179; in [4], 0.728; in [5], 1.05; in assay [6], 0.453. The composite z-score with Sam68 (KHDRBS1) is 0.245; in assay [7], -0.479; in [8], 1.12; in [9] it was 1.6; in [10] it was 0.076; in assay [11], -0.0206. Also, the composite z-score amounted to 0.141 in assay [12]; 1.46 in assay [13]; 1.19 in assay [14]; 1.02 in the assay with Lefty1; 0.477 in assay [16]. The composite Z-score in assay [1] was -0.419 (inactive). Besides, the z-score is 1.52 in [15] and -0.703 (inactive) in [17].

Regarding `O=C(NCc1ccccc1)[C@@H]1c2ccccc2C(=O)N(Cc2ccccc2Cl)[C@H]1c1ccc(CO)cc1`, the composite z-score with Albumin (Bos taurus) is -0.0154; in [2], 0.0749; in assay [3], -0.0165; in assay [4] it was 0.693; in assay [5], 2.36; in assay [6], 0.954. In addition, the composite z-score was found to be 1.35 with Sam68 (KHDRBS1); 0.702 in assay [7]; 1.13 in assay [8]; 2.46 in assay [9]; 1.17 in assay [10]; 0.719 in assay [11]. Further, the composite z-score in assay [12] was found to be 0.562; in assay [13], 1.47; in assay [14], 1.22; in the assay with Lefty1, 0.817; in assay [16] it was 0.704. In [1], the composite Z-score is 1.24 (inactive). Besides, the z-score in assay [15] is 1.88; in assay [17], -1.01 (inactive).

For `COC(=O)c1c2oc(c1C(=O)OC)C(=O)N[C@@H](C(C)C)Cn1nncc1C1(CCCCC1)NC(=O)N[C@H](CO)CC2`, the composite z-score in the assay with Albumin (Bos taurus) is 0.543; in assay [2] it was -0.126; in assay [3], -0.131; in [4] it was 0.86; in assay [5], 0.942; in assay [6], -0.162. Also, the composite z-score was -0.0929 in the assay on Sam68 (KHDRBS1); -0.573 in assay [7]; 0.77 in assay [8]; -0.614 in assay [9]; -0.622 in [10]; 0.195 in assay [11]. In addition, the composite z-score in assay [12] was -1.26; in [13], -0.238; in assay [14], 0.0484; in the assay with Lefty1, 0.0278; in assay [16], -0.719. For the same molecule, the composite Z-score in assay [1] is 0.559 (inactive). Besides, the z-score in [15] was 2.33; in assay [17], -1.25 (inactive).

Consider `C=CCNC(=O)[C@H]1[C@@H]2C(=O)O[C@@H](c3ccccc3)[C@@H](c3ccccc3)N2[C@@H](c2ccc(OCCO)cc2)[C@]12C(=O)Nc1ccc(C#CCCO)cc12`, for which the composite z-score with Albumin (Bos taurus) is 0.321; in assay [2], 0.116; in [3], -0.13; in assay [4], 0.394; in assay [5], 1.86; in assay [6], 0.725. Further, the composite z-score was 1.14 in the assay with Sam68 (KHDRBS1); 0.089 in assay [7]; 0.783 in assay [8]; -0.0886 in assay [9]; 1.11 in assay [10]; 0.418 in [11]. In addition, the composite z-score stood at 0.61 in assay [12]; 1.3 in [13]; 0.327 in assay [14]; 0.909 in the assay on Lefty1; 1.06 in assay [16]. In addition, the composite Z-score in assay [1] was 0.512 (inactive). Besides, the z-score in assay [15] was 0.187; in assay [17], -0.969 (inactive).
